Compound activity: PubChem, National Center for Advancing Translational Sciences (NCATS)
An excerpt weighted towards active compounds, which were near 3.3% of everything screened.
RE007 growth inh: less growth of the S. pombe RE007 Vpr strain | 0.21% of 360,000 active | S. pombe RE007 Vpr strain, BacTiter-Glo ATP luminescence, 24 h | Potency, µM (series often up to 92.2 µM), for the others: at the highest dose activity change, negative = less growth, usual class: inhibitors | AID 651644; active = well fitted falling curve with a large enough effect; inconclusive = small, poorly fitted or top-dose-only effect; inactive = no such curve, though single readings can be large or run the other way; note: nearly all actives have a fitted effect of over 50% in size
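Fission yeast RE007 carrying one integrated HIV-1 vpr copy, seeded at OD 0.01 in PMG+AL medium with 23 nL pinned compound. Grown 24 h at 30 degrees; viability read by BacTiter-Glo luminescence after 5 min.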
LmPK inhibitor: inhibitors of Leishmania mexicana pyruvate kinase | Potency, µM (doses to about 57.5 µM), for the others: at the highest dose activity change, negative = inhibition, hits mostly inhibitors | Q27686 | purified LmPK, Kinase-Glo ATP luminescence, 1 h | AID 1721 | 0.37% of 290,000 active
Target sequence (Q27686 whole entry, looked up): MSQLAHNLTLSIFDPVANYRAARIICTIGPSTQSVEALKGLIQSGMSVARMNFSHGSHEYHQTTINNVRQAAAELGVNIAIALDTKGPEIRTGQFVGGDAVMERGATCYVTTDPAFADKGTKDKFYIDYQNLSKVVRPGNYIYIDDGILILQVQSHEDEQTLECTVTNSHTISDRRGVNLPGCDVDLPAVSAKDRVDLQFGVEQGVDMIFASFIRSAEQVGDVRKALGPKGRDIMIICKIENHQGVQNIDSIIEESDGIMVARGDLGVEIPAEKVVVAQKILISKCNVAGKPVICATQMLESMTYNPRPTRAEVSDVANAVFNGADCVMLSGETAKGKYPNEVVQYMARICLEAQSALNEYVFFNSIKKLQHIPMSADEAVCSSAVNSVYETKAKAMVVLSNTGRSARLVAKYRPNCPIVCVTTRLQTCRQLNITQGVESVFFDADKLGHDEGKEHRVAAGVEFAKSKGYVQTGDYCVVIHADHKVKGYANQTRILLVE
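Kinase-Glo luminescence read after 1 h RT reaction of 0.1 nM LmPK with 0.5 mM PEP and 0.1 mM ADP. Activity scaled between uninhibited and enzyme-free controls.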
Giardia FBPA inh: inhibitors of Giardia lamblia fructose-1,6-bisphosphate aldolase; A8B2U2; purified Giardia FBPA; Potency, µM (top dose mostly 59.6 µM), without a hit: top-dose activity, negative = inhibition, actives largely listed as inhibitors; 0.71% of 290,000 active; note: nearly all actives have a fitted effect of over 55% in size
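40 nM FBPA preincubated 10 min at RT with compound (up to 57.5 uM final), then substrate plus GAPDH/TPI/NAD/arsenate coupling and diaphorase/resazurin added. Fluorescence read after 20 min at RT, 525/598 nm.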
Tb PYK inh: blocks Trypanosoma brucei pyruvate kinase. Q57TT1. TbPYK enzyme, Kinase-Glo Plus ATP luminescence, 45 min. Potency, µM (top dose mostly 76.8 µM), without a hit: top-dose activity, negative = inhibition, most hits filed as inhibitors. 0.12% of 410,000 active; note: nearly all actives have a fitted effect of over 50% in size
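ADP (130 uM final) triggers the TbPYK reaction after compound addition; incubation is 45 min at room temperature. Kinase-Glo Plus is then added and luminescence imaged. Normalized data are fitted to concentration-effect curves.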
Sm TGR block: blocks Schistosoma mansoni thioredoxin glutathione reductase; purified TGR, DTNB reduction, TNB absorbance 405 nm; Q962Y6; 3% of 360,000 active; Potency, µM (highest dose often 114 µM), for inactives: at the top dose activity change, negative = inhibition, actives largely listed as inhibitors; note: nearly all actives have a fitted effect of over 60% in size
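TGR 20 nM + NADPH 100 uM (dispensed conc.), cpd preinc 15 min RT; start with NADPH (500 uM addition) then DTNB (15 mM addition). Kinetic TNB absorbance, 405 nm filter. Four-parameter Hill fit across titration.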
* hit, by the source's call; ? = inconclusive; . = not tested or not shown; [ ] = remark or other dose. Unless noted, calls come from the whole dose curve; as a rule, active = well fitted curve in the direction sought with a large enough effect; inconclusive = small, poorly fitted or top-dose-only effect, or another doubt; inactive = no such curve, though single readings can be large; an effect the other way counts as inactive or inconclusive. % is set by controls: 0 for no effect and ±100 for the full control effect; potency is the fitted concentration of half-maximal effect.

SMILES	RE007 growth inh	LmPK inhibitor	Giardia FBPA inh	Tb PYK inh	Sm TGR block
COc1ccc(CN2CCN(CCCc3ccccc3)C(CCO)C2)c(OC)c1 (stereo unspecified)	-3%	-11%	2%	0%	2%
CCOC(=O)N1CCN(S(=O)(=O)Cc2ccccc2)CC1	-2%	-3%	8%	2%	-15%
Cc1nnc(SCc2c(Cl)cccc2Cl)n(N)c1=O	8%	6%	-1%	-3%	4%
COc1nc(Cl)cn(-c2ccc(C)cc2)c1=O	11%	3%	0%	1%	3%
O=[N+]([O-])c1ccc2c(c1)nc1n2CCCCC1	-3%	-4%	1%	4%	0%
Cc1ccc(N(C(=O)c2snc(C(N)=O)c2N)C(C(=O)NC2CCCC2)c2ccc(C)o2)cc1 (stereo unspecified)	7%	-7%	5%	-3%	-11%
Cc1ccc(NC(=O)Nc2ccccc2C(N)=O)cc1	.	16µM*	-2%	-17%	1%
COc1ccc(NC(=O)COC(=O)c2ccc3ccccc3n2)cc1	-2%	.	.	4%	-2%
CCOC(=O)C1=C(C)NC2=C(C(=O)c3ccccc32)C1c1ccc([N+](=O)[O-])o1 (stereo unspecified)	12%	-5%	-8%	-4%	0%
COc1ccc(C2=CC(c3ccco3)n3ncnc3N2)cc1 (stereo unspecified)	-17%	-4%	-24%	-17%	10µM*
COc1cc(OC)c(NC(=O)c2nn(C)c3c2COc2ccccc2-3)cc1Cl	.	.	.	0%	0.71µM*
Cc1cc(NC(=O)CN2CCN(c3ccccn3)CC2)ccc1Br	-9%	-9%	2%	2%	7%
COC(=O)c1ccccc1S(=O)(=O)N(Cc1ccco1)Cc1cc2cc(OC)ccc2[nH]c1=O	3%	-2%	-3%	-3%	7.1µM*
O=C(CCC(=O)N(Cc1ccco1)C(C(=O)NC1CCCC1)c1ccncc1)Nc1cccnc1 (stereo unspecified)	-6%	4%	-14%	-3%	25µM*
CCOc1ccc(S(=O)(=O)N/N=C(\C)Cc2ccc(OC)cc2)cc1	4%	4%	1%	4%	32µM*
O=C(CCl)N(CCc1ccccc1)CCc1ccccc1	4%	-1%	-6%	4%	13µM*
CC(=O)Nc1ccc2c(=O)n(-c3ccccc3)sc2c1	12%	.	.	7.1µM*	.
CCCN1C(=O)/C(=C/c2ccco2)SC1=Nc1ccc(OC)cc1	-15%	0%	-3%	-3%	50µM*
CC1(C)ON(C2CCCCC2)[C@H]2c3nc4ccccc4n3C[C@H]21	-5%	3%	-9%	-9%	-13%
Cc1ccc(O)c(CNc2ccccn2)c1	7%	1%	1%	-4%	2%
CC(=O)Nc1ccc(S(=O)(=O)NCc2cccnc2)cc1	-5%	-4%	0%	5%	5%
CCOC(=O)c1ccc(N2C(=O)CC(Sc3nc(C)cc(C)n3)C2=O)cc1 (stereo unspecified)	7%	-4%	-1%	-1%	-19%
COc1ccc(-c2[nH]ncc2CN2CCC(OCc3ccccn3)CC2)c(F)c1	1%	-2%	0%	1%	-2%
Cc1ccc(CNC(=O)CCS(=O)(=O)c2cccc3nonc23)cc1	-1%	-8%	-6%	1%	25µM*
CCCN(CCC)C(=O)c1cc([N+](=O)[O-])cc2c1-c1ccc([N+](=O)[O-])cc1C2=C(C#N)C#N	1%	1%	?	-6%	5µM*
COc1cc(NS(=O)(=O)c2ccc(NC(=S)NC(=O)/C=C/c3ccco3)cc2)ncn1	6%	1%	6%	-18%	40µM*
CCC(C(=O)Nc1nnc(-c2ccco2)s1)c1ccccc1 (stereo unspecified)	-13%	3%	4%	4%	32µM*
CCOc1ccccc1N1CSC2=C(C#N)C(c3c(OC)ccc4ccccc34)CC(=O)N2C1 (stereo unspecified)	-6%	4%	6.3µM*	3.5µM*	13µM*
